D2 PAM-1: HTS Assay for Positive Allosteric Modulators of the Human D2 Dopamine Receptor: Primary Screen for Potentiators | HEK293 T-REx D2, calcium flux, EC20 dopamine potentiation | potentiation, % at 10 µM | AID 485347, 2010 | hit rate 0.34% among 340,000;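 active = potentiation over 3 SD above the plate norm, cut at about 30% in these data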; note: 0% is about no effect
Target sequence (P14416 whole entry, looked up): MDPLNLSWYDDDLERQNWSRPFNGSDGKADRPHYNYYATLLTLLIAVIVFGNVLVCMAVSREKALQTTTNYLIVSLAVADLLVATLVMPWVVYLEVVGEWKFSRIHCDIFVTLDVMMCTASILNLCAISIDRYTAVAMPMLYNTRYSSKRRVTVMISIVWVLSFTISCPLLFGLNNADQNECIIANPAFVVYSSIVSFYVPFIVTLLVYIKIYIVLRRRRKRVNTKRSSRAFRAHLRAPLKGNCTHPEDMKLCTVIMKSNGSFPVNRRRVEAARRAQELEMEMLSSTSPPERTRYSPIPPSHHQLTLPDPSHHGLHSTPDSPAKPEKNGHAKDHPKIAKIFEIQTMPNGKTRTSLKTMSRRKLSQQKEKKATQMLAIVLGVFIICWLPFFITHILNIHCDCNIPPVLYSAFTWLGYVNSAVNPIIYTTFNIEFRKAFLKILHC
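Primary screen. Calcium kinetics in induced HEK293 T-REx D2 cells: compound pre-addition 180 s, EC20 dopamine, 180 s more.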
D2 ag-1: HTS Assay for Allosteric Agonists of the Human D2 Dopamine Receptor: Primary Screen for Agonists; D(2) dopamine receptor (Homo sapiens), P14416; HEK293 T-REx D2 cells, calcium flux agonist mode; activation, % at 2 µM; hit rate 0.53% among 340,000; AID 485358, 2010;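 active = activation over 3 SD above normal in the single-dose calcium agonist read, cut at about 30% in these data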; note: 0% is about no effect
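In this primary screen, compounds producing a positive calcium signal within 180 s of addition to tetracycline-induced, force-coupled HEK293 Trex D2 cells are flagged; cells are dye-loaded with a no-wash calcium kit beforehand.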
D2 ag-2: Beta-Arrestin HTS for Positive Allosteric Modulators of the Human D2 Dopamine Receptor: Agonists. DiscoveRx PathHunter D2 beta-arrestin, luminescence, 90 min; 100% = 57 uM dopamine signal. activation, % (no concentration beside the values). hit rate 0.084% among 360,000. D(2) dopamine receptor (Homo sapiens), P14416; in the data active = activation above about 40%
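DiscoveRx PathHunter D2 beta-arrestin cells (2,100/well) attached overnight, then compound-stimulated 90 min at 37 C in HBSS/10 mM HEPES/0.1% Tween-20 buffer; beta-galactosidase complementation read by luminescence after 1 h at ambient temperature. Dopamine 57 uM final (EC100) as control.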
D2 PAM-2: Beta-Arrestin HTS for Positive Allosteric Modulators of the Human D2 Dopamine Receptor: Potentiators | DiscoveRx D2 beta-arrestin cells, luminescence, 90 min; 100% = 57 uM dopamine signal | D(2) dopamine receptor (Homo sapiens), P14416 | potentiation, % (concentration not given with the values) | hit rate 0.23% among 360,000; in the data active = potentiation above about 50%
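D2 cells co-treated with compound plus 50 nM dopamine (EC20) for 90 min at 37 deg C to detect potentiation. Beta-arrestin recruitment was read as enzyme-fragment luminescence after 1 h at ambient temperature. Full response was set by 57 uM dopamine.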
D2 antagonist: HTS Assay for Allosteric Antagonists of the Human D2 Dopamine Receptor: Primary Screen for Antagonists; D(2) dopamine receptor (Homo sapiens), P14416; HEK293 TREx D2 cells, calcium flux, dopamine EC80; inhibition, % at 10 µM; hit rate 2% among 340,000; in the data active = inhibition above about 30%; inactive = below that, where a call was filed; note: 0% is about no effect
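HEK293 T-REx D2 cells, tet-induced, calcium dye no-wash. Cpd pintool add, 180 s kinetic, then EC80 DA, 180 s kinetic. Ca flux read.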
Active calls of the source: *. The list is not random: actives were taken first. Their share in the collection is about 2.4%.

Screening O=C1CC(c2ccc(OCCCCCOc3ccc(C4CC(=O)NC4=O)cc3)cc2)C(=O)N1 (configuration not stated) returned D2 PAM-1 4.8, D2 ag-1 -0.1, D2 ag-2 8.9, D2 PAM-2 7.6 and D2 antagonist 36.6*.
O=C(CN1C(=O)CSc2ccc(S(=O)(=O)N3CCCCC3)cc21)NCc1ccc(F)cc1Cl was read as D2 PAM-1 17.4 and D2 ag-1 -0.7.
For CC(C)(C)c1ccc(NC(=O)Cn2cnc3cc([N+](=O)[O-])ccc3c2=O)cc1 the results were D2 PAM-1 -2.8, D2 ag-1 0.2, D2 ag-2 inconclusive, D2 PAM-2 26.8 and D2 antagonist -4.6.
Cc1ccnc2c1ccc1c(C)ccnc12 was read as D2 PAM-1 -18.4, D2 ag-1 1.0, D2 ag-2 -5.3, D2 PAM-2 -24.7 and D2 antagonist 43.2*.
Screening COCCn1c(N)c(N(Cc2ccccc2)C(=O)CSCC(=O)Nc2ccc(C)cc2)c(=O)[nH]c1=O returned D2 PAM-1 -0.8, D2 ag-1 0.0, D2 ag-2 -2.2, D2 PAM-2 23.6 and D2 antagonist -5.0.
Screening CS(=O)(=O)Nn1cnc2ccccc2c1=O returned D2 PAM-1 34.9*, D2 ag-1 -0.5, D2 ag-2 2.3, D2 PAM-2 -2.6 and D2 antagonist 3.6.
Cc1ccc(CN(C(=O)c2cccs2)C2CCS(=O)(=O)C2)cc1 (configuration not stated) was read as D2 PAM-1 3.9, D2 ag-1 0.0, D2 ag-2 -0.6, D2 PAM-2 -2.1 and D2 antagonist 1.3.
CCN1CCN(C(c2ccccc2Cl)c2c(O)cc(C)n(Cc3ccco3)c2=O)CC1 (configuration not stated) was read as D2 PAM-1 -4.5 and D2 ag-1 -0.7.
Screening O=C(NC1CC2CCCC(C1)N2Cc1ccccc1)C1CCCCC1 (configuration not stated) returned D2 PAM-1 -23.1, D2 ag-1 0.2, D2 ag-2 0.8, D2 PAM-2 -18.8 and D2 antagonist 22.2.
For CNC(=S)N1CCC(NC(=O)C23CC4CC(CC(C4)C2)C3)CC1 the results were D2 PAM-1 -3.7, D2 ag-1 0.3, D2 ag-2 4.5, D2 PAM-2 -3.2 and D2 antagonist 6.3.
Screening CCC(C)NC(=O)CCC(=O)N1Cc2ccccc2Oc2ncccc21 (configuration not stated) returned D2 PAM-1 1.2 and D2 ag-1 -0.5.
For O=C(Nc1ccc(S(=O)(=O)N2CCOCC2)cc1)c1ccccc1F the results were D2 PAM-1 -7.0, D2 ag-1 1.0, D2 ag-2 -6.4, D2 PAM-2 -11.8 and D2 antagonist -13.9.
For COc1cc(/C=C2/SC(=S)N(Cc3ccccc3)C2=O)cc(Cl)c1O the results were D2 PAM-1 -20.5, D2 ag-1 71.6*, D2 ag-2 -1.6, D2 PAM-2 -5.7 and D2 antagonist -11.9.
Screening CC1CC(O)C(C)CN1 (configuration not stated) returned D2 PAM-1 -2.3, D2 ag-1 1.4, D2 ag-2 -4.2, D2 PAM-2 -15.7 and D2 antagonist -2.5.
Cc1c(C(Nc2ccccn2)c2ccccc2)c(=O)n(-c2ccccc2)n1C (configuration not stated) was read as D2 PAM-1 36.4*, D2 ag-1 -0.3, D2 ag-2 3.9, D2 PAM-2 0.4 and D2 antagonist 1.5.
For CCOC(=O)C1CCCCN1C(=O)CCc1c(C)nc2cc(-c3ccccc3)nn2c1C (configuration not stated) the results were D2 PAM-1 5.3, D2 ag-1 0.5, D2 ag-2 2.8, D2 PAM-2 -1.8 and D2 antagonist 32.8*.
`CCCCCOC(=O)Cn1c(=O)c2c(nc(N3CCOCC3)n2C)n(C)c1=O` gave D2 PAM-1 1.2, D2 ag-1 -0.2, D2 ag-2 -2.8, D2 PAM-2 -9.4 and D2 antagonist 9.5.
Cc1cc(O)c2c(c1)C(=O)c1cc(O)cc(O)c1C2=O was read as D2 ag-2 -4.6 and D2 PAM-2 -3.5.
Screening COc1ccc(C23CC4CC(CC(C4)C2)C3)cc1C(=O)NCCN(C)C returned D2 PAM-1 -15.1, D2 ag-1 -0.8, D2 ag-2 -5.8, D2 PAM-2 -61.7 and D2 antagonist 33.5*.
`Cc1cc(C)c2cc(C(=O)Nc3ccc(C)c(F)c3)[nH]c2c1` gave D2 PAM-1 -26.8, D2 ag-1 0.2, D2 ag-2 2.9, D2 PAM-2 -34.8 and D2 antagonist 39.0*.
Screening CC(C)(C)OC(=O)CNC(=O)c1[nH]cnc1C(=O)NC(c1ccccc1)c1ccccc1 returned D2 PAM-1 -24.7, D2 ag-1 48.2*, D2 ag-2 -0.5, D2 PAM-2 -4.0 and D2 antagonist -20.8.
COc1cc(NC(=O)C2CCC(CNc3c(N4CCC(C)CC4)c(=O)c3=O)CC2)cc(OC)c1 (configuration not stated) was read as D2 PAM-1 30.4*, D2 ag-1 -0.1, D2 ag-2 -1.9, D2 PAM-2 -6.6 and D2 antagonist 16.2.
For CSc1nc(C(=O)N2CCCC(N3CCN(c4ccccc4C)CC3)C2)cs1 (configuration not stated) the results were D2 PAM-1 -14.0, D2 ag-1 1.5, D2 ag-2 -0.8, D2 PAM-2 -32.3 and D2 antagonist 39.0*.
Screening COC(=O)c1cc(NC(=O)CN(c2cccc(OC)c2)S(=O)(=O)c2ccccc2)ccc1Cl returned D2 PAM-1 3.4, D2 ag-1 1.6, D2 ag-2 -2.2, D2 PAM-2 -10.9 and D2 antagonist 13.3.
Screening Cc1ccc(N(C(=O)c2snc(C(N)=O)c2N)C(C(=O)NC2CCCC2)c2ccncc2)cc1 (configuration not stated) returned D2 PAM-1 -21.2, D2 ag-1 0.2, D2 ag-2 -2.1, D2 PAM-2 -1.1 and D2 antagonist 104.8*.
For Cc1ccc(NCc2cccn2-c2nnc(N3CCC(C(=O)NCCc4ccccc4)CC3)s2)cc1 the results were D2 PAM-1 6.9 and D2 ag-1 -0.3.
For CC(C)(C)OC(=O)N1CCC(c2c(C(=O)NCCN3CCOCC3)cnn2-c2cccc(F)c2)CC1 the results were D2 PAM-1 0.9 and D2 ag-1 1.5.
For CCOCCC(=O)Nc1ncc(S(=O)(=O)c2ccc([N+](=O)[O-])cc2)s1 the results were D2 ag-2 inconclusive and D2 PAM-2 -2.0.
For CCOC(=O)C1CCCN(S(=O)(=O)c2ccc(S(N)(=O)=O)cc2)C1 (configuration not stated) the results were D2 PAM-1 51.2*, D2 ag-1 0.8, D2 ag-2 5.4, D2 PAM-2 0.3 and D2 antagonist -11.1.
For Cc1cc(C)cc(-n2c(SCC(=O)Nc3nnc(C)s3)nc3c([nH]c4ccccc43)c2=O)c1 the results were D2 PAM-1 -3.7 and D2 ag-1 1.3.
For O=C(N1CCOCC1)n1cnc2ccccc21 the results were D2 PAM-1 51.4*, D2 ag-1 -2.1, D2 ag-2 -3.4, D2 PAM-2 1.9 and D2 antagonist -6.4.
`O=C(CN1C(=O)c2ccccc2C1=O)Nc1ccccc1N1CCOCC1` gave D2 PAM-1 -1.2, D2 ag-1 -0.6, D2 ag-2 4.4, D2 PAM-2 -3.1 and D2 antagonist -18.4.
For Cc1cc(S(=O)(=O)Nc2ccc3oc4c(c3c2)CCCC4)ccc1Cl the results were D2 PAM-1 5.0 and D2 ag-1 -1.8.

Bioassay records deposited in PubChem BioAssay by National Center for Advancing Translational Sciences (NCATS).
